This is part of a sample that, as a whole, favours compounds with a hit. Of some 83,000 tested, about 20% had one in any assay.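 Compound tested at a single concentration for 48 hours in 96-well plates; a percent growth value below 10 was scored as active.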 Active and inactive are the calls of the source.
What was measured:
Assay in all cases: NCI-60 one-dose screen, 48 h (100 = growth as untreated, 0 = no growth, -100 = all killed)
Settings in all cases: 10 µM unless noted
HT29 colon = tested on: HT29 colon
SNB-75 CNS = tested on: SNB-75 CNS
SNB-19 CNS = tested on: SNB-19 CNS
U251 CNS = tested on: U251 CNS
PC-3 prostate = tested on: PC-3 prostate
SK-MEL-5 melanoma = tested on: SK-MEL-5 melanoma
UACC-62 melanoma = tested on: UACC-62 melanoma
LOX IMVI melanoma = tested on: LOX IMVI melanoma
SK-MEL-28 melanoma = tested on: SK-MEL-28 melanoma
EKVX NSCLC = tested on: EKVX NSCLC
SN12C renal = tested on: SN12C renal
UO-31 renal = tested on: UO-31 renal
TK-10 renal = tested on: TK-10 renal
ACHN renal = tested on: ACHN renal
CAKI-1 renal = tested on: CAKI-1 renal
A498 renal = tested on: A498 renal
CCRF-CEM leukemia = tested on: CCRF-CEM leukemia
MOLT-4 leukemia = tested on: MOLT-4 leukemia
SK-MEL-2 melanoma = tested on: SK-MEL-2 melanoma

Measured: growth

COc1ccc(O)c(-c2cc(-c3ccccc3)c(C#N)c(=O)[nH]2)c1
inactive: HT29 colon 118% | SNB-75 CNS 93.8% | SNB-19 CNS 103% | U251 CNS 73.4% | PC-3 prostate 78.3% | SK-MEL-5 melanoma 73.7% | UACC-62 melanoma 86.1% | LOX IMVI melanoma 64.3% | SK-MEL-28 melanoma 113% | EKVX NSCLC 104% | SN12C renal 85.1% | UO-31 renal 68.2% | TK-10 renal 88.2% | ACHN renal 106% | CAKI-1 renal 95.1% | A498 renal 65.9% | CCRF-CEM leukemia 91.7% | MOLT-4 leukemia 102%

C(=C\c1nc2ccccc2[nH]1)/c1nc2ccccc2[nH]1
inactive: HT29 colon 103% | SNB-75 CNS 86.2% | SNB-19 CNS 109% | U251 CNS 106% | PC-3 prostate 90% | SK-MEL-5 melanoma 92.8% | UACC-62 melanoma 91.1% | LOX IMVI melanoma 98.1% | SK-MEL-28 melanoma 104% | UO-31 renal 81.8% | TK-10 renal 143% | ACHN renal 93.3% | CAKI-1 renal 96.6% | A498 renal 83.7% | CCRF-CEM leukemia 93.5% | MOLT-4 leukemia 80.4%

CC(C)(C)N1CC(OC(N)=O)C1
inactive: HT29 colon 101% | SNB-75 CNS 81.6% | SNB-19 CNS 106% | U251 CNS 101% | SK-MEL-5 melanoma 102% | UACC-62 melanoma 103% | LOX IMVI melanoma 96.3% | SK-MEL-28 melanoma 109% | EKVX NSCLC 90.2% | SN12C renal 100% | UO-31 renal 85.5% | TK-10 renal 94.8% | ACHN renal 106% | CAKI-1 renal 41% | A498 renal 105% | MOLT-4 leukemia 133%

OCCCCc1nccc2c1[nH]c1ccccc12
inactive: HT29 colon 94.6% | SNB-75 CNS 80.5% | SNB-19 CNS 110% | U251 CNS 108% | SK-MEL-5 melanoma 97.5% | UACC-62 melanoma 96.8% | LOX IMVI melanoma 99.8% | SK-MEL-28 melanoma 111% | SK-MEL-2 melanoma 121% | EKVX NSCLC 94.8% | SN12C renal 103% | UO-31 renal 95.1% | TK-10 renal 67.9% | ACHN renal 98.7% | A498 renal 112% | MOLT-4 leukemia 119%

O=S(=O)(NCCNc1cc(-c2c(-c3cccc(O)c3)nc3sccn23)ccn1)c1ccc(Br)cc1
active: UO-31 renal -1.33%
inactive: HT29 colon 51% | SNB-75 CNS 26.3% | SNB-19 CNS 66.1% | U251 CNS 64.6% | PC-3 prostate 49.8% | SK-MEL-5 melanoma 25.2% | UACC-62 melanoma 56.8% | LOX IMVI melanoma 61.6% | SK-MEL-28 melanoma 84.9% | SK-MEL-2 melanoma 79.5% | EKVX NSCLC 56.8% | SN12C renal 45.3% | TK-10 renal 83.2% | ACHN renal 56.7% | CAKI-1 renal 39% | A498 renal 51.1% | CCRF-CEM leukemia 39.9% | MOLT-4 leukemia 32.9%

Cc1[nH]c(-c2nc3ccccc3[nH]2)c(C)c1C(=O)N1CCc2sccc2C1
inactive: HT29 colon 96% | SNB-75 CNS 78.6% | SNB-19 CNS 89.4% | U251 CNS 97.9% | PC-3 prostate 87.3% | SK-MEL-5 melanoma 88.8% | UACC-62 melanoma 87.8% | LOX IMVI melanoma 93.3% | SK-MEL-28 melanoma 94.5% | SK-MEL-2 melanoma 107% | EKVX NSCLC 91.9% | SN12C renal 89.2% | UO-31 renal 77.9% | TK-10 renal 106% | ACHN renal 99.5% | CAKI-1 renal 85.1% | CCRF-CEM leukemia 88.7% | MOLT-4 leukemia 93.3%

Cc1[nH]c(-c2nc3ccccc3[nH]2)c(C)c1C(=O)NNc1ccc(Cl)cc1
inactive: HT29 colon 104% | SNB-75 CNS 87.1% | SNB-19 CNS 87.1% | U251 CNS 103% | PC-3 prostate 85.6% | SK-MEL-5 melanoma 98.2% | UACC-62 melanoma 90.2% | LOX IMVI melanoma 93.6% | SK-MEL-28 melanoma 99.6% | SK-MEL-2 melanoma 103% | SN12C renal 90.7% | UO-31 renal 72.5% | TK-10 renal 106% | ACHN renal 102% | CAKI-1 renal 80.2% | CCRF-CEM leukemia 94.6% | MOLT-4 leukemia 81.6%

O=C1CSC(c2ccc(O)cc2)N1c1nnc(Cn2cnnc2)o1 (stereo not given)
inactive: HT29 colon 55.8% | SNB-75 CNS 53.8% | SNB-19 CNS 97.9% | U251 CNS 110% | PC-3 prostate 88.7% | SK-MEL-5 melanoma 105% | UACC-62 melanoma 97.2% | LOX IMVI melanoma 99.9% | SK-MEL-28 melanoma 77.9% | EKVX NSCLC 99.1% | SN12C renal 85.9% | UO-31 renal 91.9% | TK-10 renal 131% | ACHN renal 108% | CAKI-1 renal 79.4% | A498 renal 99.9% | CCRF-CEM leukemia 49.1% | MOLT-4 leukemia 58.7%

CC(=O)Nc1nccs1
inactive: HT29 colon 101% | SNB-75 CNS 106% | SNB-19 CNS 96.3% | U251 CNS 98.9% | PC-3 prostate 96.1% | SK-MEL-5 melanoma 101% | UACC-62 melanoma 92.7% | LOX IMVI melanoma 94.8% | SK-MEL-28 melanoma 98.6% | EKVX NSCLC 92.2% | SN12C renal 97.2% | UO-31 renal 84.7% | TK-10 renal 99.9% | ACHN renal 98.1% | CAKI-1 renal 101% | A498 renal 73.6% | CCRF-CEM leukemia 96.4% | MOLT-4 leukemia 103%

COc1ccc(/C=C2\COc3ccc(O)cc3C2=O)cc1OC
active: CCRF-CEM leukemia 3.05%
inactive: HT29 colon 19.9% | SNB-75 CNS 91.3% | SNB-19 CNS 59.5% | U251 CNS 40.8% | PC-3 prostate 64.3% | UACC-62 melanoma 77.1% | LOX IMVI melanoma 11.6% | SK-MEL-28 melanoma 97.3% | SK-MEL-2 melanoma 97.1% | EKVX NSCLC 96.3% | SN12C renal 59.3% | UO-31 renal 66.6% | TK-10 renal 93.1% | ACHN renal 73% | CAKI-1 renal 62.3% | A498 renal 90.6% | MOLT-4 leukemia 48%

COC(=O)[C@]12CC[C@@H](C)[C@H](C)[C@@H]1C1=CC[C@@H]3[C@@]4(C)C(C=O)=C[C@@](C)(CO)C4=CC[C@@]3(C)[C@]1(C)CC2
inactive: HT29 colon 14.5% | SNB-75 CNS 62.6% | SNB-19 CNS 39.4% | U251 CNS 23.4% | PC-3 prostate 16.2% | SK-MEL-5 melanoma 35.2% | UACC-62 melanoma 42.9% | LOX IMVI melanoma 26.1% | SK-MEL-28 melanoma 26.9% | SK-MEL-2 melanoma 52.4% | EKVX NSCLC 34.4% | UO-31 renal 27.8% | ACHN renal 17.1% | CAKI-1 renal 42.8% | CCRF-CEM leukemia 18.7%
active: MOLT-4 leukemia 8.61%

NC(=O)c1c(NC(=O)c2ccc(C(F)(F)F)cc2Cl)sc2c1CCC(=O)C2
inactive: A498 renal 61.9%
active: HT29 colon 1.16% | SNB-75 CNS -81.9% | U251 CNS -5.53% | PC-3 prostate -68.8% | SK-MEL-5 melanoma -91.9% | UACC-62 melanoma -74.7% | LOX IMVI melanoma -15.5% | SK-MEL-28 melanoma -67.2% | SK-MEL-2 melanoma -11.1% | EKVX NSCLC -9.99% | SN12C renal -5.19% | UO-31 renal -100% | TK-10 renal 6.29% | ACHN renal -91.1% | CAKI-1 renal -82.2% | CCRF-CEM leukemia -1.78% | MOLT-4 leukemia -12.9%

N=C(N)c1ccc(-c2ccc(-c3ccc(Cl)c(Cl)c3)o2)nc1
active: HT29 colon -39.8% | SNB-19 CNS 6.96% | U251 CNS -57.1% | LOX IMVI melanoma -74.7% | SN12C renal -72.8% | UO-31 renal -92% | ACHN renal -86.9% | CCRF-CEM leukemia 2.34% | MOLT-4 leukemia 9.85%
inactive: SNB-75 CNS 97.8% | PC-3 prostate 64.5% | SK-MEL-5 melanoma 92.4% | UACC-62 melanoma 103% | SK-MEL-28 melanoma 99.6% | SK-MEL-2 melanoma 108% | EKVX NSCLC 97.3% | TK-10 renal 116% | CAKI-1 renal 87.1%

CN(C)CCN1C(=O)c2cccc3c(-c4ccc(-c5nc6c7ccccc7c7ccccc7c6[nH]5)cc4)ccc(c23)C1=O
inactive: HT29 colon 81.1% | SNB-75 CNS 117% | SNB-19 CNS 110% | U251 CNS 95.5% | PC-3 prostate 87.9% | SK-MEL-5 melanoma 101% | UACC-62 melanoma 112% | LOX IMVI melanoma 58% | SK-MEL-28 melanoma 114% | SK-MEL-2 melanoma 105% | EKVX NSCLC 93.9% | SN12C renal 97.4% | UO-31 renal 96.8% | TK-10 renal 105% | ACHN renal 112% | CAKI-1 renal 88% | A498 renal 100% | CCRF-CEM leukemia 55.4% | MOLT-4 leukemia 84%

CCOC(=O)c1c(C)nc2c(c1N)/C(=C/c1ccc(OC)cc1)C(=O)N2Cc1ccc(F)cc1
active: HT29 colon -75.9% | SNB-75 CNS -13.7% | SNB-19 CNS -67.4% | U251 CNS -81.5% | PC-3 prostate -52.5% | SK-MEL-5 melanoma -87.9% | UACC-62 melanoma -78.2% | LOX IMVI melanoma -93.1% | SK-MEL-28 melanoma -39.9% | EKVX NSCLC 9.23% | SN12C renal -40% | UO-31 renal -38.4% | TK-10 renal -70.8% | A498 renal -44.2% | CCRF-CEM leukemia -5.4% | MOLT-4 leukemia 1.64%

COc1cc(/C=C/C(=O)c2ccc(Nc3nc(Nc4ccccc4)nc(Nc4ccc(Cl)cc4)n3)cc2)cc(OC)c1OC
inactive: HT29 colon 46.8% | SNB-75 CNS 57.5% | SNB-19 CNS 92.8% | U251 CNS 37.4% | SK-MEL-5 melanoma 39% | UACC-62 melanoma 59.8% | LOX IMVI melanoma 66.5% | SK-MEL-28 melanoma 39.9% | SK-MEL-2 melanoma 82% | EKVX NSCLC 52.8% | SN12C renal 69% | UO-31 renal 50.6% | TK-10 renal 74.7% | ACHN renal 66.1% | CAKI-1 renal 66.4% | CCRF-CEM leukemia 18.5% | MOLT-4 leukemia 25.5%

COc1ccc(C2=NC(=O)NC2c2ccc(OC)cc2)cc1 (stereo not given)
inactive: HT29 colon 37.2% | SNB-75 CNS 46.7% | SNB-19 CNS 58.5% | U251 CNS 74.6% | SK-MEL-5 melanoma 63% | UACC-62 melanoma 47.2% | LOX IMVI melanoma 64% | SK-MEL-28 melanoma 72.6% | SK-MEL-2 melanoma 59.9% | EKVX NSCLC 75.9% | SN12C renal 71% | UO-31 renal 61% | TK-10 renal 87.6% | ACHN renal 83.2% | CAKI-1 renal 50.6% | CCRF-CEM leukemia 68.3% | MOLT-4 leukemia 65.8%

From PubChem BioAssay (NCI)
